According to PubChem BioAssay (NCATS):
This is one part of the list. Results filed as inconclusive are left out. Calls of active or inactive are those of the source. Calls come from the whole dose curve; as a rule, active = well fitted inhibition curve with a large enough effect; inconclusive = small, poorly fitted or top-dose-only effect; inactive = no such curve, though single readings can be large or run the other way.

Assay: qHTS screen for small molecules that inhibit ELG1-dependent DNA repair: Hit Confirmation in Cell-Based Luciferin Assay (AID 624247)
Details: cell-free firefly luciferase luminescence counter-screen, ViewLux; series mostly up to 46.1 µM
From the text: Cancer cells divide rapidly compared to normal cells in the body. During cell division, cancer cells need to duplicate their genome by DNA replication. The failure of genome duplication leads to cancer cells' death. Therefore, inhibitors of DNA replication could specifically kill cancer cells. Based on this concept, many chemotherapeutic agents were developed and have been used to treat cancer patients. However, there are a limited number of agents available in the clinical setting, and some of those that do exist have low efficacy and severe side effects. Therefore, if we can find the compounds that effectively block DNA replication either by directly damaging DNA or by inhibiting other cellular mechanisms, the options for cancer treatment will be broadened. With this in mind, we developed a quantitative high-throughput ELG1-luciferase reporter gene assay. Small molecules that specifically block ELG1 function in response to DNA damage can be identified by monitoring the suppression of luciferase activity. Since ELG1 defines a pathway for repairing DNA damage, agents blocking ELG1 function can be used to sensitize cancer cells to chemotherapeutic agents whose mechanism of action involves the induction of DNA damage. NIH Molecular Libraries Probe Production Network [MLPCN] NIH Chemical Genomics Center [NCGC] MLPCN Grant: R03 MH092164 Assay Provider: Kyungjae Myung, NHGRI, NIH
3 µL of substrate reagent will be pipetted into each well in 1536-well white, solid-bottom plates using a FRD dispenser, followed by addition of 23 nL of DMSO or compounds by pintool. After compound addition, 1 µL of luciferase will be added into the wells. The plates will be read in a ViewLux CCD-based plate reader.

Which outcome does the source give for `Cc1ccccc1NC(=O)CSc1nc2ccc(Nc3nc(N4CCOCC4)nc(N4CCOCC4)n3)cc2s1` here?
The outcome was “inactive”.

Which outcome does the source give for `COc1ccc(CSc2nc(N3CCOCC3)c3c(c2C#N)CC(C)(C)OC3)cc1` here?
Its outcome is “inactive”.

For `CCOC(=O)c1cccc(NC(=O)C2CCN(c3ncnc4c3nc3n4CCCCC3)CC2)c1`, which outcome is on record?
The outcome was “inactive”.

Which outcome does the source give for `CS(=O)c1ccc(/C=C2\C=Cc3ccccc32)cc1` (stereo unspecified) here?
The outcome was “inactive”.

With `O=C(C1CCCN(S(=O)(=O)c2ccccc2)C1)N1CCN(c2ccc(F)cc2)CC1` (stereo unspecified) as the compound, how does the outcome read?
The outcome was “inactive”.

For `CC(=O)N1CCc2cc(Br)cc(S(=O)(=O)CCC(=O)Nc3c(C)n(C)n(-c4ccccc4)c3=O)c21`, which outcome is on record?
The outcome was “inactive”.

For `Cc1ccc(Nc2nc(N3CCOCC3)nc(N3CCOCC3)n2)cc1Cl`, which outcome is on record?
The outcome was “inactive”.

With `Cc1ccc(OCC(=O)Nc2ccc(-c3nc4ncccc4o3)cc2)cc1` as the compound, how does the outcome read?
The outcome was “inactive”.

Which outcome does the source give for `O=C(Nn1c(SCc2ccc([N+](=O)[O-])cc2)nc2ccccc2c1=O)c1ccc(F)cc1` here?
The outcome was “inactive”.

For `COc1ccc(NC(C)=O)cc1NC(=O)CN1CCN(C2c3ccccc3-c3ccccc32)CC1`, which outcome is on record?
Its outcome is “inactive”.

With `COc1ccc(NC(=O)c2sc3nc(C)nc(N4CCN(c5ccccn5)CC4)c3c2C)c(OC)c1` as the compound, how does the outcome read?
The outcome was “inactive”.
